FMDV antiviral – High Throughput Screening for Foot and Mouth Disease Virus Antivirals; FMDV antiviral cell-based qHTS; Potency, µM (doses to about 57.9 µM), actives largely listed as inhibitors; hit rate 1.2% among 410,000; calls by dose curve; tested in HEK293T cells; note: read-out not given here; nearly all actives have a fitted effect of over 45% in size
MARV entry inh – qHTS for inhibitors of binding or entry into cells for Marburg Virus. Marburg virus pseudotyped entry inhibition, cell reporter. Potency, µM (series often up to 37.8 µM), usual class: inhibitors. hit rate 1.8% among 300,000; calls by dose curve; tested in HEK293 cells
HCV inh – qHTS Assay for Inhibitors of Hepatitis C Virus (HCV); Potency, µM (highest dose often 41.8 µM), actives largely listed as inhibitors; Huh7.5.1 HCVcc-Cre infection, luciferase reporter, 44 h; hit rate 3.4% among 340,000; active = well fitted inhibition curve with a large enough effect; inconclusive = small, poorly fitted or top-dose-only effect, or another doubt; inactive = no such curve, though single readings can be large or run the other way
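1,000 cells/well; 4 h culture; + compound; + HCVcc-Cre (~0.5 moi); 44 h; luciferase substrate, RT 15 min; read 15 sec.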
SARS PLpro yeast – qHTS of Yeast-based Assay for SARS-CoV PLP; S. cerevisiae expressing SARS-CoV PLpro, growth rescue; Potency, µM (series often up to 32.9 µM), actives largely listed as activators; hit rate 0.19% among 330,000; calls by dose curve; note: nearly all actives have a fitted effect of over 55% in size
HCMV antiviral – qHTS Assay for inhibitors of the human cytomegalovirus (HCMV). HFF cells, HCMV-luciferase reporter, 72 h; hits give low values. activity change, negative = inhibition, % at 57.5 µM. hit rate 4.5% among 410,000; in the data active = activity change below about -60%; inconclusive = no clear call, values can overlap the other calls; inactive = above about -39%
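Two compound doses tested in HFFs infected with HCMV-luciferase, MOI 1 PFU/cell, 72 h at 37C. Lysate luminescence read with OneGlo; data normalized against buffer-only and 10uM Salinomycin inhibitor controls.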
Lassa entry inh – qHTS for Inhibitors of binding or entry into cells for Lassa Virus; Lassa virus pseudotype entry inhibition, cell reporter; Potency, µM (doses to about 37.9 µM), actives largely listed as inhibitors; hit rate 1.2% among 300,000; AID 540256, 2011; calls by dose curve; tested in HEK293 cells; note: nearly all actives have a fitted effect of over 50% in size
Of the large screens only hits and unclear results are named; the others gave an inactive call. Rows were chosen to be rich in hits. Some 8% of all compounds tested hit in one or more screens of this group.

COc1ccccc1CCC(=O)OCC(=O)c1c(N)n(CC(C)C)c(=O)n(C)c1=O	FMDV antiviral inconclusive
Cc1[nH]c2ccccc2c1C(=O)CNc1nccs1	HCV inh 22µM
c1sc2[n+](c1C13CC4CC(CC(C4)C1)C3)CCS2	FMDV antiviral inconclusive, MARV entry inh inconclusive, HCMV antiviral -64
Cc1cc2nc(C3CCN(Cc4nnnn4Cc4cccs4)CC3)[nH]c2cc1C	MARV entry inh inconclusive, HCV inh 11.2µM, Lassa entry inh inconclusive
CCOC(=O)c1c(C)oc2c1cc(NS(=O)(=O)c1ccc(C)cc1)c1ccccc12	none (no result: MARV entry inh, HCV inh, SARS PLpro yeast)
N[C@H](Cc1ccc(O)c(O)c1)C(=O)O	MARV entry inh 16µM (no result: FMDV antiviral, HCV inh, SARS PLpro yeast, HCMV antiviral, Lassa entry inh)
CSc1ccc(NC(=O)Nc2cccn(Cc3ccccc3)c2=O)cc1	FMDV antiviral inconclusive, MARV entry inh inconclusive, HCV inh 3.55µM, HCMV antiviral -83.9, Lassa entry inh inconclusive
COc1cc(/C=N/NC(=O)Nc2ccccc2)ccc1OC(C)=O	MARV entry inh inconclusive
O=C(CNc1ccccc1)N/N=C/c1ccc([N+](=O)[O-])o1	MARV entry inh 18µM, HCV inh inconclusive, HCMV antiviral -82, Lassa entry inh inconclusive
COc1ccc(-c2cc(NC=O)c3ncc(-c4cccc(C(F)(F)F)c4)n3c2)c(OC)c1	FMDV antiviral inconclusive (no result: MARV entry inh, HCV inh, SARS PLpro yeast, Lassa entry inh)
Cc1ccc(NC(=O)c2cc(-c3ccco3)nc3ccccc23)cc1S(=O)(=O)N1CCOCC1	MARV entry inh inconclusive
CCOc1ccc(CCNC(=O)c2cc3sc(Cl)cc3n2C)cc1OCC	MARV entry inh inconclusive, HCV inh 7.1µM
CCN(CC)CCNC(=O)c1c(O)c2ccccc2n(Cc2ccccc2)c1=O	MARV entry inh inconclusive, HCV inh inconclusive
CCOC(=O)c1c(NC(=O)CCN2CCOCC2)sc(C)c1-c1ccccc1	FMDV antiviral inconclusive, MARV entry inh inconclusive, HCV inh 25µM, Lassa entry inh 3.2µM
Cc1ccc(S(=O)(=O)N2CCOCC2)cc1NC(=O)c1cc2c(s1)CCC2	none
CCOC(=O)c1c(N)sc2c(NC(C)=O)cccc12	HCV inh 17.8µM
COC(=O)c1sc(-c2ccccc2)cc1NC(C)=O	MARV entry inh inconclusive, HCV inh 8.91µM
O=C1CCCC2=C1C(c1ccccc1)C1=C(CCCC1=O)O2	none (no result: FMDV antiviral, HCV inh, HCMV antiviral, Lassa entry inh)
O=[N+]([O-])c1ccc(S(=O)(=O)NCCN2CCOCC2)cc1	none
C[C@H](CO)N1C[C@H](C)[C@H](CN(C)Cc2ccc(Oc3ccccc3)cc2)Oc2cc(Br)ccc2S1(=O)=O	HCMV antiviral -109 (no result: MARV entry inh, HCV inh, SARS PLpro yeast, Lassa entry inh)
Cc1ccc2nc(-c3cccc(-c4cccc(Cl)c4)c3)c(NCc3ccccc3)n2c1	FMDV antiviral 35µM (no result: MARV entry inh, Lassa entry inh)
CCOc1ccc(C(=O)c2oc3ccccc3c2NC(=O)c2cc(-c3ccc(C)cc3)on2)cc1	none (no result: HCV inh, SARS PLpro yeast)
COc1ccc(NC(=O)C2CCN(c3cnccn3)CC2)cc1OC	none
COc1ccc(-c2cc(C(F)(F)F)n3nc(C(=O)Nc4cc(C)ccc4C)cc3n2)cc1	none (no result: HCV inh, SARS PLpro yeast)
CC(=O)Nc1ccc(NC(=O)C(C)N2CCN(S(=O)(=O)c3ccc(C)cc3)CC2)cc1 (stereo not drawn)	MARV entry inh inconclusive, Lassa entry inh inconclusive
Cc1cc(C)cc(OCC(=O)NCC2CCCO2)c1 (stereo not drawn)	HCMV antiviral -65 (no result: FMDV antiviral)
CCS(=O)(=O)c1ncc(N(Cc2ccccc2)Cc2ccco2)c(C(=O)Nc2ccccc2C)n1	none (no result: HCV inh, SARS PLpro yeast)
CCOC(=O)c1cc(-c2ccccc2)nc2nc(N(CC)CC)sc12	MARV entry inh inconclusive, HCV inh 14µM, HCMV antiviral -90, Lassa entry inh inconclusive
COc1ccc(N(C)C(=O)Nc2ccc3nsnc3c2)cc1	MARV entry inh inconclusive, HCV inh inconclusive
COc1cc(/C=C/C(=O)Nc2cccc(S(=O)(=O)NC3=NCCCCC3)c2)ccc1OCC#N	MARV entry inh inconclusive, HCV inh 6.31µM
CCOC(=O)c1ccccc1NS(=O)(=O)c1ccc(N2CCCCS2(=O)=O)cc1	none (no result: MARV entry inh, HCV inh, SARS PLpro yeast)
C[C@@H](C(=O)NC1CCCCC1)N1C(=O)N2CCc3c([nH]c4ccccc34)[C@@]2(C)C1=O	FMDV antiviral inconclusive, HCV inh 0.562µM (no result: MARV entry inh, Lassa entry inh)
CCc1cccc2c(C(=O)COC(=O)c3ccccc3)c[nH]c12	HCV inh inconclusive
COC(=O)c1cn(NC(=O)c2cc([N+](=O)[O-])ccc2F)c(=O)c2ccccc12	FMDV antiviral 32µM, MARV entry inh inconclusive, HCV inh inconclusive, HCMV antiviral -97, Lassa entry inh inconclusive
Nc1ccccc1C(=O)/C=C/c1ccc2c(c1)OCO2	MARV entry inh inconclusive, HCMV antiviral -71.0, Lassa entry inh inconclusive
CCOc1ccc(S(=O)(=O)N2CCN(CC)CC2)cc1NC(=O)c1ccccc1F	HCMV antiviral -84
c1ccc(Nc2c(-c3c[nH]c4ccccc34)nc3ccccn23)cc1	MARV entry inh inconclusive (no result: HCV inh, SARS PLpro yeast)
COC(=O)c1c(Cc2ccccc2Cl)c[nH]c1C	MARV entry inh inconclusive, HCMV antiviral -67
O=C(COC(=O)c1ccccc1C(=O)N1CCN(c2ccc(F)cc2)CC1)NCc1ccccc1	FMDV antiviral 25µM, MARV entry inh inconclusive, Lassa entry inh inconclusive
COc1cc(/C=C2/CCC/C(=C\c3cc(O)c(OC)c(Cl)c3)C2=O)cc(Cl)c1O	FMDV antiviral inconclusive, MARV entry inh inconclusive, HCV inh 11µM, HCMV antiviral -100, Lassa entry inh inconclusive
Cc1c(Cl)cccc1NC(=O)N1CCCN(c2nc(-c3ccccc3)ns2)CC1	FMDV antiviral inconclusive, MARV entry inh inconclusive, HCV inh inconclusive, HCMV antiviral -70, Lassa entry inh inconclusive
CCOc1ccccc1NC(=O)C1CCN(S(=O)(=O)c2ccc3[nH]c4c(c3c2)CCCCC4)CC1	HCMV antiviral inconclusive (no result: MARV entry inh, HCV inh, SARS PLpro yeast)
O=C(Nc1nc(-c2ccc(F)cc2)cs1)C1CCN(C(=O)c2ccc(F)cc2)CC1	FMDV antiviral 11µM, MARV entry inh 11µM, HCV inh inconclusive, HCMV antiviral -80
CCOc1ccc(-n2c(=O)c3c(C)c(C)sc3n(CC(=O)c3ccccc3)c2=O)cc1	Lassa entry inh inconclusive (no result: HCV inh, SARS PLpro yeast)
COc1cccc(-c2cc(C(F)(F)F)n3nc(C(=O)N4CCCCC4c4cccnc4)cc3n2)c1 (stereo not drawn)	FMDV antiviral inconclusive, MARV entry inh inconclusive, HCV inh 5.6µM, HCMV antiviral -68 (no result: Lassa entry inh)
CC(=O)c1ccc(NC(=O)C(C)Oc2ccc(N(C)S(=O)(=O)c3ccc(C)cc3)cc2)cc1 (stereo not drawn)	HCV inh 13µM (no result: MARV entry inh, Lassa entry inh)
COc1cc(-c2ccc3ncc(-c4cccc(C(F)(F)F)c4)n3n2)cc(OC)c1OC	HCMV antiviral -95 (no result: FMDV antiviral, MARV entry inh, HCV inh, SARS PLpro yeast, Lassa entry inh)
